Only some compounds are listed: those with a hit (about 5.9% of all), similar ones and a draw of the others.
HEK293 tox – qHTS of GLP-1 Receptor Inverse Agonists: Cytotox Screen. HEK293 cAMP-luciferase reporter cells, luminescence, 24 h. Potency, µM (doses to about 38.3 µM), inactives show at the highest dose activity change, negative = inhibition, hits mostly inhibitors. 410,000 compounds, 0.13% hits. AID 624418, 2012;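 note: loss of luciferase light is scored as toxicity; % is set by controls: 0 for no effect and ±100 for the full control effect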
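Cells in DMEM/10% Nu serum/1% pen-strep, 1536-well format. Pre-incubated 12 h, dosed with 23 nL compound, incubated a further 24 h. Luciferase detection, 12 min at room temp, luminescence.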
Gal4-VP16 FLuc – VP16 counterscreen qHTS for inhibitors of ROR gamma transcriptional activity | Drosophila S2 Gal4-VP16 UAS-luciferase, luminescence, 20 h | 310,000 compounds, 3.5% hits | Potency, µM (series often up to 53.6 µM), without a hit: top-dose activity, negative = inhibition, most hits filed as inhibitors | AID 2546, 2010;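 note: Gal4-VP16 expression switched on by copper sulfate through the metallothionein promoter; % is set by controls: 0 for no effect and ±100 for the full control effect; nearly all actives have a fitted effect of over 50% in size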
GLP1R inv ag – qHTS of GLP-1 Receptor Inverse Agonists (Inhibition Mode); Glucagon-like peptide 1 receptor (Homo sapiens), P43220; HEK293 GLP-1R CRE-luciferase, luminescence, 24 h; GLP-1R form is constitutively active; Potency, µM (highest dose often 38.3 µM), for inactives: at the top dose activity change, negative = inhibition, hits mostly inhibitors; 410,000 compounds, 1.6% hits; AID 624417, 2012; note: % is set by controls: 0 for no effect and ±100 for the full control effect; nearly all actives have a fitted effect of over 55% in size
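Inverse agonists were sought by their lowering of basal cAMP reporter luciferase output in HEK293 cells stably carrying constitutively active human GLP-1R, after 24 h compound treatment.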
GLP1R ag – qHTS of GLP-1 Receptor Agonists | Potency, µM (highest dose often 45.6 µM), for the others: top-dose activation, actives largely listed as activators | AID 624172, 2012 | 380,000 compounds, 0.007% hits | HEK293 GLP-1R CRE-luciferase, luminescence, 4-6 h; cells express a hypersensitive GLP-1R form | Glucagon-like peptide 1 receptor (Homo sapiens), P43220; note: % of control where 0% means no effect
RORgamma inh – qHTS for inhibitors of ROR gamma transcriptional activity | Nuclear receptor ROR-gamma (Mus musculus), P51450 | Drosophila S2 Gal4-RORgamma UAS-luciferase reporter, 20 h | Potency, µM (series often up to 53.6 µM), for the others: top-dose activity change, negative = inhibition, hits mostly inhibitors | 310,000 compounds, 5.4% hits | AID 2551, 2010; note: % is set by controls: 0 for no effect and ±100 for the full control effect; nearly all actives have a fitted effect of over 60% in size
Target sequence (P51450 whole entry, looked up, the tested form may be a part): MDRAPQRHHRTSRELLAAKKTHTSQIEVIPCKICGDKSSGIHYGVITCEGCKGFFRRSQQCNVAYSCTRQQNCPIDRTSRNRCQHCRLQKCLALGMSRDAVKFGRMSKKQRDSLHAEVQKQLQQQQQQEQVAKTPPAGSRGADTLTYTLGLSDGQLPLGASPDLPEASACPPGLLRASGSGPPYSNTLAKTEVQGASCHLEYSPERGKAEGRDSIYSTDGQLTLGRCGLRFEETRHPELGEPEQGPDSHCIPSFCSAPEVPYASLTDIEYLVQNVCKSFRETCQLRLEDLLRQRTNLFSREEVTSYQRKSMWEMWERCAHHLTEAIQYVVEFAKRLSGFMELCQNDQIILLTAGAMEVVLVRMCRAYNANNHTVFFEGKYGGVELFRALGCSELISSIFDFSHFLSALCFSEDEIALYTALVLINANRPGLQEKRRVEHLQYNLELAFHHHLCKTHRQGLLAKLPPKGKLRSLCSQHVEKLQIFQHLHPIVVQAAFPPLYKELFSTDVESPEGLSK
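Drosophila Schneider cells stably carrying a metallothionein-driven Gal4 DBD–ROR gamma fusion and a UAS-Photinus luciferase reporter were exposed to compound for 1 hr, then induced with copper sulfate (700 uM final) for 20 hr at ambient temperature before luminescence reading.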
The depositor's hits bear a star; u = inconclusive; x = not tested or not shown; [ ] = remark or other dose. Calls come from the whole dose curve; as a rule, active = well fitted curve in the direction sought with a large enough effect; inconclusive = small, poorly fitted or top-dose-only effect, or another doubt; inactive = no such curve, though single readings can be large; an effect the other way counts as inactive or inconclusive. Potency is the fitted concentration of half-maximal effect.

SMILES | HEK293 tox | Gal4-VP16 FLuc | GLP1R inv ag | GLP1R ag | RORgamma inh
COc1ccc(Cl)cc1NC(=S)NCCc1ccc(F)cc1 | u | 18µM* | u | 9% | 14µM*
CNc1ccc(-c2nc3ccccc3s2)cc1 | x | u | x | x | 1.4µM*
CN1CC(=O)N(C)c2ncn(Cc3ccccc3)c2C1=O | 1% | -8%[0.365 µM] | 0% | -11% | 4.5µM*
COc1ccc(Cn2c(=O)c3ccccc3n3c(-c4ccc(C)cc4)nnc23)cc1 | -6% | x | 5% | x | x
COc1ccc(CCNC(=O)c2oc3ccccc3c2C)cc1 | 5% | x | u | 19% | x
Cc1ccc(CNC(=O)c2ccc(N3Cc4ccccc4Oc4ncccc43)s2)cc1 | 1% | x | -20% | x | x
O=C1c2ccccc2NC(c2ccc([N+](=O)[O-])cc2)N1O (centres undefined) | 3% | 3% | 10µM* | 11% | 11µM*
CCCOc1ccc(C2C(=O)N(C3CCCCCC3)CC(=O)N2CCCOCC)cc1OC (centres undefined) | 0% | x | 13% | x | x
O=C1C(CCCNC(=S)NCc2ccccc2)NC(=S)N1Cc1ccccc1 (centres undefined) | -8% | u | u | -4% | 22µM*
COc1ccc(N2CC(NC(=O)COc3ccc4ccccc4c3)CC2=O)cc1 (centres undefined) | -8% | x | -7% | x | x
O=C(CCN1CCN(c2ccccc2)CC1)NNC(=S)Nc1ccccc1Cl | -7% | -20% | 15% | 1% | 8.9µM*
CC(C)(C)c1ccc(-c2n[nH]c(=S)n2C2CCCC2)cc1 | -5% | 4.5µM* | 0% | -1% | 2.5µM*
COc1ccc2cc3cc(C(=O)NCc4ccc5c(c4)OCO5)oc3nc2c1 | -12% | -8% | 47% | -2% | 9%
Cc1c(C(=O)N(C)C)sc2c1c(=O)n(-c1ccccc1C(F)(F)F)c(=O)n2Cc1ccccc1C#N | -6% | x | 11% | x | x
CC1=NN(c2nc(-c3ccc(C)cc3)cs2)C(=O)C1N=Nc1cccc(C)c1 (centres undefined) | -6% | u | 14% | -4% | 7.1µM*
CCOC(=O)C(=O)C1(C(=O)OCC)Oc2cc(OC)cc(OC)c2C(=O)C1c1ccccc1 (centres undefined) | x | -8% | x | x | 19%
CCn1cc(C(=O)N2CCCC2)c(=O)c2cc(S(=O)(=O)N3CCC(C)CC3)ccc21 | 4% | -1% | 1% | 0% | 2%
C=CCNC(=O)c1ccc2c3n(nc2c1)-c1ccc(Cl)cc1CO3 | 4% | x | 10% | 7% | x
Cc1ccc(Cl)cc1NC(=O)CN1C(=O)CSc2ccc(S(=O)(=O)N3CCCC3)cc21 | -6% | x | -19% | x | x
CC(C)(C)C(=O)NC(=S)Nc1cc(C(F)(F)F)ccc1N1CCOCC1 | -7% | u | u | 12% | 13µM*
COC(=O)CCC(=O)N(CCN(Cc1ccccc1)C(=O)CCC(=O)OC)Cc1ccccc1 | -9% | x | 20% | 6% | x
COC(=O)/C=C1/S/C(=N/NC(=O)c2ccccc2)NC1=O | -22% | 0% | 15% | -21% | 2.8µM*
Fc1ccc(-c2cc(-c3nc(-c4ccccc4)no3)[nH]n2)cc1 | 1% | x | 8% | x | x
Cc1ccccc1NC(=S)c1ccc2ccccc2n1 | 0% | 6.3µM* | 12% | 3% | u
CC12CCC(=O)N1C(C(=O)NCCc1ccccc1)CS2 (centres undefined) | 1% | 16µM* | u | -2% | 7.9µM*
SMILES | HEK293 tox | Gal4-VP16 FLuc | GLP1R inv ag | GLP1R ag | RORgamma inh
O=C(CNc1ccccc1)N/N=C/c1cn(-c2ccccc2)nc1-c1ccccc1 | -14% | 1µM* | 5% | -8% | -4%[10 µM]
Cc1ccc2sc(-c3ccc(NC(=O)CCN4C(=O)c5ccccc5C4=O)cc3)nc2c1 | x | u | x | x | 1.1µM*
Cc1cc(C)cc(-n2c3nc4ccccc4nc3c3c(=O)n(Cc4ccco4)cnc32)c1 | 14% | 11µM* | -5% | -16% | 11µM*
COC(=O)C1=C(C)N(Cc2ccc(C)cc2)C(=O)/C1=C\c1cc(OC)c(OC)c(OC)c1 | -20% | u | 4.5µM* | 2% | 9%
O=C(c1cc(-c2ccc(Cl)cc2Cl)on1)N1CCN(C(=O)c2ccco2)CC1 | 9% | -2% | 1% | 10% | 1%
S=C=Nc1ccc(N=C=S)cc1 | x | -5% | x | -4% | -14%
Fc1ccc2[nH]c3c(NCCN4CCOCC4)ncnc3c2c1 | -7% | 13µM* | 11% | 4% | u
COc1ccc(OC)c(NC(=O)c2cn3c4c(ccc(Cl)c4c2=O)OC(C)C3)c1 (centres undefined) | -9% | x | 2% | x | x
NS(=O)(=O)C#Cc1ccccc1 | x | u | x | x | 5.6µM*
NNC(=O)c1cc2cc3ccccc3nc2s1 | -21% | -11% | u | 7% | 13µM*
CC(C)(C)c1ccc(C(=O)Nc2ccc(N3CCOCC3)cc2)cc1 | -8% | -8% | -20% | -1% | 8%
COc1ccc(-c2[nH]c(-c3ccc(F)cc3)nc2SCC(=O)Nc2ccc(OC)c(OC)c2)cc1 | -33% | x | u | x | x
CC(C)(C)Sc1ccc2nc3c(n2c1)CCCC3 | u | 11µM* | 10µM* | u | 4µM*
S=C(Nc1ccc(Cl)cc1)N1CCCC1 | -21% | 8% | 0% | -5% | -45%
CCn1cc(/C=N\NC(=O)Cc2ccc(Cl)cc2)cn1 | 22% | u | 15% | -8% | -123%
CCS(=O)(=O)c1ncc(Cl)c(C(=O)Nc2ccc(S(=O)(=O)N3CCCC(C)C3)cc2)n1 (centres undefined) | -1% | 3.5µM* | u | -6% | u
CCOC(=O)c1c(C)[nH]c(C(=O)OCC(=O)Nc2sccc2C(N)=O)c1C | u | x | 11µM* | -23% | x
CCCC(=O)NC(=S)Nc1cccc2c(O)cccc12 | -17% | u | -6% | 14% | 13µM*
Cc1ccc(-c2nc(CSCC(=O)Nc3cc(C)on3)c(C)o2)cc1 | -17% | 6.3µM* | 2% | -4% | u
COc1ccc(Cl)cc1NC(=O)C(C)n1c(=O)cc(C(F)(F)F)c2c(C)nn(C)c21 (centres undefined) | 9% | x | 16% | x | x
COc1ccc(-c2nnc(SCC(=O)c3ccc(O)cc3O)o2)cc1 | -1% | u | 15% | 8% | 5.6µM*
COC(=O)c1c(SC)nc2ccccc2c1OCc1ccc(C)cc1C | 4% | x | u | x | x
CCOC(=O)C1(Cc2cccc(OC)c2)CCN(Cc2cccc(O)c2)CC1 | -2% | -4% | 11µM* | 6% | -4%
O=C(Nc1ccccc1N1CCCC1)c1ccco1 | 1% | -10% | 2% | 6% | -9%

Screening results from PubChem BioAssay.
